An excerpt weighted towards active compounds, which were near 11% of everything screened.
IMPase Li cell: membrane-permeable IMPase blocker, potentiated with lithium. CHO-M1 cells, IP1 TR-FRET (IP-One), carbachol + lithium. Potency, µM (top dose mostly 59.4 µM), without a hit: at the highest dose activity, negative = IMPase inhibition, actives largely listed as inhibitors. actives 0.35% (n = 210,000). AID 1457; active = well fitted curve in the direction sought with a large enough effect; inconclusive = small, poorly fitted or top-dose-only effect, or another doubt; inactive = no such curve, though single readings can be large; an effect the other way counts as inactive or inconclusive;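 also: IP1 builds up when IMPase is blocked and the TR-FRET signal falls; potency is read from the fitted curve at half-maximal effect; plate controls were basal vehicle for no effect and high inhibitor control for full effect; nearly all actives have a fitted effect of over 50% in size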
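IP1 accumulation measured by competitive TR-FRET in lysed CHO-M1 cells after 30 min compound exposure at 37C, with a small lithium addition to potentiate weak responses. Hill-equation AC50 from ratio and donor-channel data.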
HPGD inh: HPGD (human) dehydrogenase inhibition; purified HPGD, NADH fluorescence kinetic, PGE2 substrate; AID 894; Potency, µM, for inactives: at the highest dose activity change, negative = inhibition, most hits filed as inhibitors; P15428; actives 4.3% (n = 150,000); also: potency is read from the fitted curve at half-maximal effect
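20 nM HPGD preincubated 15 min at room temperature with compound in 50 mM Tris-HCl pH 8, 0.01% Tween 20. Started with 1 mM NAD+ and 30 uM prostaglandin E2; NADH fluorescence (360/450 nm) read 5 times over 30-s intervals, last minus first.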
PNC inhibitor: perinucleolar compartment assembly inhibition | PC3M PTB-GFP, PNC prevalence imaging, 16 h; active compounds read low | activity change (PNC), negative = inhibition, % at 10 µM | actives 3.1% (n = 140,000) | AID 2417;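 active = readout at or below -70, meaning at least 70% loss of cells showing the perinucleolar compartment, a nuclear body marking cancer cells; inconclusive = readout between -30 and a set limit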;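 also: plate controls were DMSO wells for no effect and camptothecin positive control wells for full effect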
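PC3M cells stably expressing PTB-GFP, 750–1000 cells/well, treated 16 h at 37 °C with compound (23 nl of library stock), in duplicate. After paraformaldehyde fixation and Hoechst stain, imaged at 20x; PNC prevalence scored by image analysis.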
ALOX12 inhib: 12-hLO (ALOX12) enzyme inhibition | purified 12-hLO, xylenol orange hydroperoxide absorbance | AID 1452 | Potency, µM (doses to about 57.1 µM), inactives show at the highest dose activity change, negative = inhibition, usual class: inhibitors | actives 0.12% (n = 150,000) | P18054; active = well fitted curve in the direction sought with a large enough effect; inconclusive = small, poorly fitted or top-dose-only effect, or another doubt; inactive = no such curve, though single readings can be large; an effect the other way counts as inactive or inconclusive; also: potency is read from the fitted curve at half-maximal effect; nearly all actives have a fitted effect of over 55% in size
Target sequence (P18054 whole entry, looked up): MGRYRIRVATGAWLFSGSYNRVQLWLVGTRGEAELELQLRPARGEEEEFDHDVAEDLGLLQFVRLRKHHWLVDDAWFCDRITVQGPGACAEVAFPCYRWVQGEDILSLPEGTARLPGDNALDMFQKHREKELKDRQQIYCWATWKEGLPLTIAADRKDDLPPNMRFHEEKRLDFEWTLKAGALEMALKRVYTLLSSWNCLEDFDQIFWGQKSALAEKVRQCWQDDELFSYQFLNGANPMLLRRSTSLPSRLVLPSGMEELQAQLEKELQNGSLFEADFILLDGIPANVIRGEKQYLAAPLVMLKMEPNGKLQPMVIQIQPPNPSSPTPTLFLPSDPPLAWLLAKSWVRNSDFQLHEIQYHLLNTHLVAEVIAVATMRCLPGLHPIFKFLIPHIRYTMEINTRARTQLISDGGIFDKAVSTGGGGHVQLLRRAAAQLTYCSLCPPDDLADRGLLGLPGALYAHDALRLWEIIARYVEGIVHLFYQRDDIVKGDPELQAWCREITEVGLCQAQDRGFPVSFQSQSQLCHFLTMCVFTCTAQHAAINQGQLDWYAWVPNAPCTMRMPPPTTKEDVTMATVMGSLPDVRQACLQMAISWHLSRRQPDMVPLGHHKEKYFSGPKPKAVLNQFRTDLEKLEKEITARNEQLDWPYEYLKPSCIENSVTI
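Hydroperoxide output read as Fe(III)-xylenol orange absorbance, 573-to-405 nm ratio, after 30 min reaction with 40 uM arachidonic acid. Enzyme: 150 nM purified human 12hLO, 15 min compound preincubation; 25 mM Hepes pH 7.0, room temperature.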
IMPase inh: cell-permeable inhibitors of inositol monophosphatase (IMPase). 120,000 tested, under 10 active. AID 901. CHO-M1 cells, IP1 accumulation, HTRF TR-FRET ratio. inhibition (IP1 accumulation), % at 46.1 µM; active = well fitted curve in the direction sought with a large enough effect in the signal ratio, not every such curve was filed as active; inconclusive = small, poorly fitted or top-dose-only effect, or a change in a side signal; inactive = no such curve, though single readings can be large or run the other way; the % refers to the signal ratio;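 also: cells stimulated with carbachol in lithium chloride buffer; plate controls were DMSO basal wells for no effect and reference inhibitor wells for full effect; higher means more IMPase inhibition seen as more IP1 and lower FRET ratio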
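Seeded CHO-M1 cells were dosed with compound at up to 46 uM, stimulated with carbachol for 30 min, then lysed in IP-One detection reagents. Higher IP1 lowers the TR-FRET signal.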
ALDH1A1 inh: ALDH1A1 (human) enzyme inhibition | P00352 | Purified ALDH1A1, NADH fluorescence, propionaldehyde substrate | Potency, µM (series often up to 75.3 µM), for the others: top-dose activity, negative = inhibition, actives largely listed as inhibitors | actives 7.3% (n = 220,000) | AID 1030;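 also: potency is read from the fitted curve at half-maximal effect; plate controls were no enzyme wells and a reference inhibitor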
* marks the source's active call; other numbers are inactive results; ? = inconclusive; . = no result given; ! = a repeat was not active; [ ] = remark or other dose. Unless noted, calls follow the shape of the dose curve; as a rule, active = well fitted inhibition curve with a large enough effect (not every such curve was filed as active); inconclusive = small, poorly fitted or top-dose-only effect, or another doubt; inactive = no such curve, though single readings can be large or run the other way. Unless noted, % is scaled to controls: 0 for no effect and ±100 for the full control effect.

SMILES | IMPase Li cell | HPGD inh | PNC inhibitor | ALOX12 inhib | IMPase inh | ALDH1A1 inh
COc1ccc2c(c1)c1ccc3c(c1n2C)C(=O)C=CC3=O | . | . | . | . | . | 0.282µM*
CC(C)C[C@H](N)c1nnc(S(=O)(=O)Cc2ccc(F)cc2)o1 | 40.8%[38.3 µM] | 25.1µM* | -13.1 | -13.1% | 1.6 | 1.58µM*
O=C(CNS(=O)(=O)c1ccc(Cl)cc1)OCC(=O)N1CCCc2ccccc21 | . | . | ? | -2.0% | 5.0 | 11.1%
CC(=O)[C@@H]1CC[C@@H]2[C@@H]3C[C@H](C)C4=CC(=O)CC[C@@]4(C)[C@H]3[C@H](O)C[C@]21C | -5.8% | 1.9% | . | -0.7%[25.6 µM] | -8.7[20.6 µM] | -17.8%[20.9 µM]
CCCCCC#CC[C@@H](O)/C=C/C=C/C=C\[C@@H](O)CCCC(=O)O | 14.0% | -5.3% | . | 2.1% | . | 11.1%
COc1cccc(-c2cc(C(=O)N3CC4(C)CC3CC(C)(C)C4)no2)c1 (configuration not stated) | -0.5%[38.3 µM] | -17.2% | ? | -13.9% | 3.7 | 12.6µM*
CCOC(=O)C1=C(N)Oc2ccc(Br)cc2C1C(C#N)C(=O)OCC (configuration not stated) | -11.5% | . | . | . | . | 15.8µM*
CCOC(=O)C1(Cc2cccc(OC)c2)CCCN(C(=O)CCc2cccnc2)C1 (configuration not stated) | 12.3% | . | . | . | . | 1.3%
Cc1ccccc1OCc1nnc(SCc2nc3ccccc3c(=O)[nH]2)n1C | 5.8% | . | . | . | . | 6.4%
CCCCCCCCC/C=C/CC1CC(=O)OC1=O (configuration not stated) | 12.9% | -15.6% | . | -1.7% | . | 28.2µM*
C=CCSc1nnc(-c2ccc(Cl)cc2Cl)o1 | 12.1%[38.3 µM] | 11.2µM* | 13.5 | -13.0% | -5.0 | -12.5%
O=C(O)c1cc(-c2ccc(-c3ccccc3)cc2)nc2cc3ccccc3cc12 | -1.2% | -18.1% | . | -3.8%[11.4 µM] | . | -6.8%[13.5 µM]
CCOC(=O)c1c(NC(=O)CSc2nnc(Cc3ccccc3)o2)sc(C(C)=O)c1C | 9.9%[38.3 µM] | -17.8% | -10.2 | -7.9% | -25.3 | -4.6%
O=C(Oc1cccnc1)c1cccc(Cl)c1 | 8.9%[38.3 µM] | -24.8% | 44.5 | -6.9% | -11.1 | ?
N[C@@H](Cc1nn[nH]n1)C(=O)O | 5.0% | -1.4% | . | 4.9%[11.4 µM] | . | 5.5%[13.5 µM]
COc1cccc(NC(=O)Cc2nnc(SCC(=O)c3ccccc3)n2C)c1 | 2.0% | 31.6µM* | 230.0 | -9.0% | 4.4 | 8.91µM*
COc1ccc(CN2CC(=O)N(c3ccccc3C)C2=S)cc1OC | -9.9% | . | . | . | . | 11.3%
COc1cccc(OCc2nc3ccccc3c(=O)n2N)c1 | 21.6%[38.3 µM] | -1.2% | -29.3 | 0.2% | 7.3 | -9.2%
Cc1ccc(CNC(=S)Nc2ccc(C)c([N+](=O)[O-])c2)cc1 | . | . | -9.7 | ? | 9.9 | 4.0%
Oc1cc2c(cc1O)[C@H](c1ccccc1)CNCC2 | 18.7% | 28.2µM* | . | -11.1% | 1.3 | 4.5%
CC(Sc1nnc(NCc2ccccc2)s1)C(=O)Nc1ccc2c(c1)C(=O)c1ccccc1C2=O (configuration not stated) | 0.7% | 14.1µM* | -24.1 | -2.7% | . | 2.82µM*
COC(=O)C1CCN(c2cc(=O)n(-c3ccccc3Cl)c(=O)[nH]2)CC1 | 1.8%[38.3 µM] | -8.0% | ? | -1.0% | -2.3 | 17.8µM*
Cc1cc(NC(=NC2CC2)c2ccccc2F)n(-c2ccccc2)n1 | -10.5% | . | . | . | . | 12.8%
CC(=O)OCC(=O)[C@@]1(O)CCC2C3CC[C@H]4CC(O)CC[C@@]4(C)C3C(=O)C[C@]21C (some centres not stated) | 3.9% | -2.8% | . | 2.2% | . | 10.3%
COCCCNC(=O)C1CCC(CNS(=O)(=O)c2ccc(Cl)cc2)CC1 (configuration not stated) | -2.9% | . | . | . | . | -11.5%
SMILES | IMPase Li cell | HPGD inh | PNC inhibitor | ALOX12 inhib | IMPase inh | ALDH1A1 inh
CCCCn1c(SCC(=O)N2CCCCC2)nc2cc(S(N)(=O)=O)ccc21 | 3.2%[38.3 µM] | -19.6% | 2.7 | 3.2% | 8.0 | ?
C/C(CCc1oc2ccc(Cl)cc2c1-c1ccc(C)o1)=N\O | 26.3% | 31.6µM* | ? | -20.4% | 2.0 | 4.47µM*
COc1ccc(C2C(C(=O)c3sc(C)nc3C)=C(O)C(=O)N2CCN(C)C)cc1OC (configuration not stated) | 3.3%[38.3 µM] | -11.1% | -122.4* | -0.4% | -8.3 | ?
Cc1ccc(-n2nc(-c3cccs3)cc2C(=O)NCC2CCCO2)c(C)c1 (configuration not stated) | 11.6% | 1µM* | 18.2 | -6.0% | -0.3 | 20µM*
CCOC(=O)O[C@@H](C)OC(=O)[C@@H]1N2C(=O)[C@@H](NC(=O)[C@@H](N)c3ccccc3)[C@H]2SC1(C)C | 4.0% | -9.1% | . | -2.8%[25.6 µM] | -2.1[20.6 µM] | 9.8%[20.9 µM]
Fc1ccc(-n2nc(-c3ccccc3)c3cnc4ccccc4c32)cc1Cl | . | . | . | . | 0.5 | .
O=C(CCc1nc2ccccc2[nH]1)Nc1ccc2c(c1)OCO2 | 22.9%[38.3 µM] | -12.6% | 39.7 | -5.1% | 0.4 | 10µM*
COc1cc2c(cc1OC)CN(C(=O)CSc1nc3[nH]ncc3c(=O)n1-c1ccccc1)CC2 | 21.4%[38.3 µM] | -14.3% | 14.0 | 0.2% | -3.8 | 28.2µM*
Cc1ccc(NC(=O)c2cc(N3C(=O)C4CC=CCC4C3=O)ccc2N2CCCCC2)cc1 (configuration not stated) | -2.8%[38.3 µM] | ? | 66.0 | 2.4% | -3.3 | ?
CCOc1ccc(Cc2nc(N)nc(N)n2)cc1 | 5.4% | -10.8% | -100.0* | -0.6% | -8.2 | 10.6%
O=C(O)[C@@H](O)[C@@H](O)[C@@H](O)[C@@H](O)C(=O)O (tested in a mixture with another compound) | 3.4% | 6.8% | . | 0.6%[25.6 µM] | -1.7[20.6 µM] | 26.8%[20.9 µM]
CCOC(=O)C1CCN(c2c(NCc3ccc(C(=O)NCCOC)cc3)c(=O)c2=O)CC1 | -3.4%[38.3 µM] | 3.55µM* | 4.5 | -2.9% | 3.6 | -12.4%
CCN(CC)C(=O)CSc1ccc(C(F)(F)F)cc1[N+](=O)[O-] | 2.5% | -6.0% | -3.3 | -0.6% | . | 5.3%
COc1cc(OC)c(C2CC(=O)N3CN(c4ccccc4C)CSC3=C2C#N)cc1OC (configuration not stated) | -0.5% | 8.91µM* | -18.3 | -11.1% | 5.6 | 3.98µM*
COc1ccccc1NC(=O)c1ccc(-n2cccn2)c([N+](=O)[O-])c1 | 6.5% | . | . | . | . | 25.1µM*

High-throughput results deposited in PubChem by National Center for Advancing Translational Sciences (NCATS).
